# Data: PubChem BioAssay (NCI)
# This is part of a sample that, as a whole, favours compounds with a hit. Of some 83,000 tested, about 20% had one in any assay.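 Interpretation: 100, growth as untreated; towards 0, rising growth inhibition; 0, no net growth; 0 to -100, cell death. Compounds scoring below 10 were considered active.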 The source made the active and inactive calls.
# Tested on: HOP-92 NSCLC
# Assay: NCI-60 one-dose screen, 48 h (100 = growth as untreated, 0 = no growth, -100 = all killed)
# Conditions: 10 µM unless noted
row,Structure (SMILES),growth
1,CC(C)CSc1nc(Nc2ccccc2)c(C#N)c(-c2ccc(F)cc2)n1,-47.6% (active)
2,CCCCC(=O)Nc1c(C(=O)Nc2ccccc2)sc2nc3c(cc12)C(OC(=O)CCCC)CCC3 (centres undefined),84.4% (inactive)
3,COC(=O)[C@]1(C)CCC[C@]2(C)[C@H]3C[C@H]4C(C(C)C)=C[C@]3(CC[C@H]21)[C@@H]1C(=O)N(CCC#N)C(=O)[C@@H]14,81.1% (inactive)
4,CCN1CCN(c2ccc(NC(=O)Nc3nc4ccc(-c5ccccc5OC)cc4s3)cc2)CC1,2.16% (active)
5,C[C@H]1[C@H](C)CC[C@]2(C(=O)OCCOCCOCC[P+](c3ccccc3)(c3ccccc3)c3ccccc3)CC[C@]3(C)C(=CC[C@@H]4[C@@]5(C)CC[C@H](OC(=O)C(Cl)Cl)C(C)(C)[C@@H]5CC[C@]43C)[C@H]12,-26.6% (active)
6,COc1ccc(/C(=N\O)c2cc(C)c(OC)c(C)c2)cc1O,54.1% (inactive)
7,O=C(Nc1nccs1)c1noc2ccccc12,76.2% (inactive)
8,CCOc1ccccc1C(=O)/C=C/c1cc2ccccc2[nH]c1=O,0.541% (active)
9,Cc1ccc(-c2nc(C#N)c(S(=O)(=O)N(C)CCO)o2)cc1,88.9% (inactive)
10,Cc1ccc(C2CC(c3ccc(Nc4nc(NCCO)nc(NCCO)n4)cc3)=NN2c2ccc(Cl)cc2)cc1 (centres undefined),88.6% (inactive)
11,CN(C)CCCn1c2c(c3cc(-c4cccc(S(N)(=O)=O)c4)ccc3c1=O)C(=O)c1ccccc1-2,104% (inactive)
12,C=C(C)[C@@H]1CC[C@]2(C(=O)OCCOCCOCC[P+](c3ccccc3)(c3ccccc3)c3ccccc3)CC[C@]3(C)[C@H](CC[C@@H]4[C@@]5(C)CC[C@H](OC(=O)C(Cl)Cl)C(C)(C)[C@@H]5CC[C@]43C)[C@@H]12,-67.5% (active)
13,COC(=O)/C=C/c1cc(OC(C)=O)c2c(c1)C(C(=O)OC)C(c1ccc(OC(C)=O)c(OC(C)=O)c1)O2 (centres undefined),33.7% (inactive)
14,O=C(Nc1ccc(S(=O)(=O)NC2CCCCCC2)cc1)C(c1ccccc1)S(=O)(=O)c1ccc(F)cc1 (centres undefined),-12.2% (active)
15,COc1ccc2cc(/C=C3\N=C(c4cc(OC)c(OC)c(OC)c4)OC3=O)c(OC)nc2c1,97.7% (inactive)
16,N#Cc1ccc(C2C3=C(CCCC3=O)OC3=C2C(=O)c2ccccc2C3=O)cc1 (centres undefined),76.3% (inactive)
17,COCCOCCOCc1n(Cc2ccc3ccccc3c2)c2ccccc2[n+]1Cc1ccc2ccccc2c1,-32.1% (active)

row,Structure (SMILES),growth
1,CC(=O)Nc1c(C(=O)Nc2ccccc2)sc2nc3c(cc12)C(OC(C)=O)CCC3 (centres undefined),86.9% (inactive)
2,CCc1ccc(OCc2ccccc2C(=O)Nc2ccc3nc(C)cc(N)c3c2)cc1,-87.2% (active)
3,COc1ccc(C2C(c3ccccc3)C(=O)N2c2cc(OC)c(OC)c(OC)c2)cc1I (centres undefined),42.5% (inactive)
4,COc1cc(/C=C/C(=O)c2cccs2)ccc1OCc1ccc(Cl)nc1,85.2% (inactive)
5,C=C1C(=O)O[C@H]2[C@H]1CC/C(COC(=O)CCCCCCC(=O)OC/C1=C/CC[C@@]3(C)O[C@H]3[C@H]3OC(=O)C(=C)[C@@H]3CC1)=C\CC[C@@]1(C)O[C@@H]21,34% (inactive)
6,COc1ccc(C2CC(c3ccc(OC)cc3O)=NN2c2ccc(S(N)(=O)=O)cc2)cc1 (centres undefined),20.7% (inactive)
7,CCCn1cc(/C=N\N=C2\C(=O)Nc3ccc(C)cc32)c2ccccc21,37.4% (inactive)
8,N#Cc1c(-c2ccc(Cl)cc2)cc(-c2cc3ccccc3o2)nc1SCC(=O)c1ccc(Cl)cc1,83.7% (inactive)
9,CCCCCCCCCCCCCC1=NCC[N+]1(CCO)Cc1ccccc1 (centres undefined),-73.1% (active)
10,Nc1c(C(=O)Nc2cccc3ccccc23)sc2nc3c(cc12)CCCCC3,63.2% (inactive)
11,Cc1c(Cl)cccc1NC(=O)c1sc2nc3c(cc2c1N)CCCCCC3,29.3% (inactive)
12,N#Cc1c(-c2ccc(F)cc2)nc(N=Nc2c(O)[nH]c3ccc(Cl)cc23)nc1N1CCOCC1,-9.97% (active)
13,Cc1ccccc1NC(=O)c1sc2nc(C)c(C(C)O)cc2c1N (centres undefined),47.3% (inactive)
14,COc1cc(F)c(-c2nc3c(C)cccc3n2Cc2c(F)cccc2F)c(F)c1,81.3% (inactive)
15,Oc1ccc(CNNc2ccnc3c(O)cccc23)c2cccnc12,54.3% (inactive)
16,CC1(C)Cc2c(Br)c(Br)c(Br)c(OCC(O)CN3CCOCC3)c2O1 (centres undefined),-38.2% (active)
17,CCCCCOC(=O)c1ccccc1O,88% (inactive)
